Compounds with a hit are over-represented: about 3.9% of the library has one in this group of screens.
BRCA1 expr up – increases BRCA1 expression. MCF7-BRCA1-FFLuc reporter, luminescence, 48 h; response scale: scaled: vehicle 0%, 10 µM genistein 100%. hit rate 1.1% among 380,000. Potency, µM (highest dose often 46.1 µM), inactives show top-dose activation, usual class: activators; further: nearly all actives have a fitted effect of over 80% in size
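MCF7-BRCA1-FFLuc cells, 2000/well in phenol-red-free MEM, attached 2 h then treated 48 h at 37 C. Luciferase luminescence read 15 min after reagent; normalized to genistein maximum activation (10microM) and DMSO, concentration-response fitted.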
PLK1 PBD inh – blocks phosphopeptide binding to human PLK1 polo-box domain. Plk1 PBD binding of FITC phosphopeptide, fluorescence polarization. Potency, µM, inactives show max response, negative = inhibition, hits mostly inhibitors. hit rate 2.8% among 360,000. P53350; further: series mostly up to about 57 µM; on the % scale 0 is the no-effect control and ±100 the full control effect; nearly all actives have a fitted effect of over 65% in size
Target sequence (P53350 whole entry, looked up, the tested form may be a part): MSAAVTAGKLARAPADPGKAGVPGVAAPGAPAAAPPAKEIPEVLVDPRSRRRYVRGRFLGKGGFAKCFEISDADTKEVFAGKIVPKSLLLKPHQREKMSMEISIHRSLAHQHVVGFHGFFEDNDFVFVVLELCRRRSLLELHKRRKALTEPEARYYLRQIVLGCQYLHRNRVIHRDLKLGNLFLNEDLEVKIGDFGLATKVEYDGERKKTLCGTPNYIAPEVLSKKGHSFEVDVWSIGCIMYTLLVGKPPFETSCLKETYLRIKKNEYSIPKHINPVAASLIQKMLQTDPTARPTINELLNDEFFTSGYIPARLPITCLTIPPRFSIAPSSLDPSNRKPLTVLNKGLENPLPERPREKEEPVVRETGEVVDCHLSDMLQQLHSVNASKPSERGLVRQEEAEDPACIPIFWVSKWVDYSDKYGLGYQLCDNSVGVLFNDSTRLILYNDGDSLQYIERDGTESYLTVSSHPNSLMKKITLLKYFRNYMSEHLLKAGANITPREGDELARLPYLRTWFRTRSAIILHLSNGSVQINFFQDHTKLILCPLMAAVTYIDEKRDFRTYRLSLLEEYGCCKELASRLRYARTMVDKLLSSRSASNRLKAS
Tb PFK block – inhibitors of T. brucei phosphofructokinase. T. brucei PFK, ADP-Glo luminescence. Potency, µM (doses to about 57.5 µM), without a hit: at the highest dose activity, negative = inhibition, hits mostly inhibitors. hit rate 0.17% among 330,000;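 further: 0% = uninhibited 1x PFK enzyme wells and -100% = no-enzyme wells; nearly all actives have a fitted effect of over 60% in size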
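In TEA buffer at pH 8.0 with 5 mM MgCl2, enzyme (1.25 nM) converted F6P (0.5 mM) and ATP (0.1 mM) for 45 min at room temperature. ADP product was read by luciferase luminescence.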
VDR inh – blocks the human vitamin D receptor; VDR-SRC2-3 peptide fluorescence polarization, 2 h; Potency, µM, for inactives: max response, negative = inhibition, actives largely listed as inhibitors; hit rate 0.93% among 400,000; AID 504847; further: on the % scale 0 is the no-effect control and ±100 the full control effect
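Fluorescence polarization assay measuring small-molecule disruption of VDR binding to the coregulator peptide SRC2-3. Compounds were pin-transferred (23 nl) into the reagent mix and incubated 2 h at room temperature before reading.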
* hit, by the source's call; ! = not confirmed by another sample. The call rests on the fitted dose curve; in most records, active means well fitted curve in the direction sought with a large enough effect; inconclusive means small, poorly fitted or top-dose-only effect, or another doubt; inactive means no such curve, though single readings can be large; an effect the other way counts as inactive or inconclusive. Potency means the concentration at half of the fitted maximal effect.

Screening COc1ccc(N2C(=O)NC(=O)/C(=C\c3cn(CC(=O)N4CCOCC4)c4ccccc34)C2=O)c(OC)c1 returned BRCA1 expr up 10%, PLK1 PBD inh 11µM*, Tb PFK block 15% and VDR inh inconclusive.
CN(C)C1(CNC(=O)Nc2ccc(Cl)c(Cl)c2)CCCCC1 was read as BRCA1 expr up -98%, PLK1 PBD inh -7%, Tb PFK block -6% and VDR inh -8%.
Screening Cc1cc(/C=C2\C(=O)NC(=O)N(c3ccc(Br)cc3)C2=O)c(C)n1-c1cc(C(=O)O)cc(C(=O)O)c1 returned BRCA1 expr up 21%, PLK1 PBD inh 12µM*, Tb PFK block -21% and VDR inh inconclusive.
For Cc1cccc(-n2c(O)c(C=Nc3ccc(Br)cn3)c(=O)[nH]c2=O)c1 the results were BRCA1 expr up 12%, PLK1 PBD inh 6µM*, Tb PFK block -3% and VDR inh 20µM*.
`CCN(CC)CCSc1nc2ccccc2c(=O)n1-c1ccc(Cl)cc1` gave VDR inh -15%.
`Cc1cc(C)cc(N2C(=O)NC(=O)/C(=C\c3cccn3-c3ccccc3)C2=O)c1` gave BRCA1 expr up -42%, PLK1 PBD inh 2.1µM*, Tb PFK block inconclusive and VDR inh -8%.
`CCC1(c2ccccc2)C(=O)NC(=O)N(C(=O)c2ccccc2)C1=O` (centres undefined) gave VDR inh 0%.
`CCCc1[nH][nH]c(=O)c1C(c1ccc(Cl)cc1)C(C#N)C#N` (centres undefined) gave BRCA1 expr up -4%, PLK1 PBD inh 21µM*, Tb PFK block -3% and VDR inh -41%.
Screening Oc1c(Cl)c(Cl)c(Cl)c(Cl)c1Cl returned BRCA1 expr up -22%, PLK1 PBD inh 27µM* and VDR inh 89µM*.
Screening CCCCC/C=C\C/C=C\C/C=C\C/C=C\CCCC(=O)NCc1ccc(O)c(OC)c1 returned VDR inh 45µM*.
`C[C@H]1CC[C@@]2(C)[C@@H](CC[C@@H]3[C@@H]2CC[C@]2(C)[C@@H](O)CC[C@@H]32)C1` gave BRCA1 expr up 10%, PLK1 PBD inh 27µM*, Tb PFK block -2% and VDR inh -14%.
CN(CCCC(=O)c1cccnc1)N=O was read as VDR inh -3%.
C[C@@H](N)Cn1ccc2cc(F)c(Cl)cc21 was read as VDR inh -2%.
Cn1cccc1C(=O)OCC(=O)NCc1cccs1 was read as BRCA1 expr up -4%, PLK1 PBD inh 0%, Tb PFK block -4% and VDR inh inconclusive.
Screening CCOc1cc(/C=C2\C(=O)NC(=O)N(C)C2=O)cc([N+](=O)[O-])c1O returned BRCA1 expr up -13%, PLK1 PBD inh 7.5µM*, Tb PFK block 3% and VDR inh -27%.
COc1cc(/C=C/c2nc3ccccc3c(=O)n2-c2ccc(Br)c(C)c2)ccc1O was read as VDR inh -1%.
Cc1cccc2c3c(ccc12)C1=C(C(=O)C3=O)[C@@H](C)CO1 was read as VDR inh 20µM*.
Screening Brc1c(Br)c(Br)c2n[nH]nc2c1Br returned VDR inh 45µM*.
Screening C=CCN1C(=O)NC(=O)/C(=C/c2cc3c4c(c2)CCCN4CCC3)C1=O returned BRCA1 expr up 2%, PLK1 PBD inh inconclusive, Tb PFK block inconclusive and VDR inh 46%.
COc1c(O)c2c(=O)cc(OC)c3c4c(OC)cc(=O)c5c(O)c(OC)c(C[C@@H](C)OC(=O)c6ccccc6)c(c(c1C[C@@H](C)OC(=O)Oc1ccc(O)cc1)c23)c54 was read as VDR inh 50µM*.
`CC(C)(C)c1cc([N+](=O)[O-])cc(C(C)(C)C)c1O` gave BRCA1 expr up -43%, PLK1 PBD inh 27µM*, Tb PFK block -14% and VDR inh -29%.
`CCC(=O)Nc1ccc(-c2ccc(N3CCN(C)CC3)nn2)cc1` gave BRCA1 expr up inconclusive, PLK1 PBD inh -5%, Tb PFK block -5% and VDR inh 3%.
C=C(C)C(=O)CP(=O)(OCC)OCC was read as VDR inh -7%.
`COc1ccc(C2CN(C)CC2C(=O)c2ccc(F)cc2)cc1Cl` (centres undefined) gave BRCA1 expr up -37%, PLK1 PBD inh -6%, Tb PFK block -7% and VDR inh -5%.
COc1ccc(/C=C2\C(=O)NC(=O)N(Cc3ccccc3)C2=O)c(OC)c1OC was read as BRCA1 expr up -15%, PLK1 PBD inh 12µM*, Tb PFK block -6% and VDR inh inconclusive.

From PubChem BioAssay
